From PubChem
Rows were chosen to be rich in hits. Some 3.2% of all compounds tested hit in one or more screens of this group.
VACV mCherry inh: inhibitors of vaccinia virus infection (mCherry reporter signal); Vaccinia virus mCherry reporter infection, fluorescence; Potency, µM (top dose mostly 36.5 µM), hits mostly inhibitors; actives 0.63% (n = 310,000); AID 720579; calls by dose curve; tested in A549 cells; further: nearly all actives have a fitted effect of over 35% in size
Lassa entry inh: inhibitors of Lassa virus binding or cell entry; Lassa virus pseudotype entry inhibition, cell reporter; Potency, µM (series often up to 37.9 µM), hits mostly inhibitors; actives 1.2% (n = 300,000); calls by dose curve; tested in HEK293 cells; further: nearly all actives have a fitted effect of over 50% in size
VACV Venus inh: inhibitors of vaccinia virus (Venus reporter). AID 720580. Potency, µM (titrated, usually from 36.5 µM), most hits filed as inhibitors. Vaccinia virus Venus reporter expression, fluorescence. actives 0.46% (n = 330,000); calls by dose curve; tested in A549 cells; further: nearly all actives have a fitted effect of over 30% in size
FMDV antiviral: antivirals against foot and mouth disease virus. FMDV antiviral cell-based qHTS. Potency, µM (doses to about 57.9 µM), actives largely listed as inhibitors. actives 1.2% (n = 410,000); calls by dose curve; tested in HEK293T cells; further: read-out not given here; nearly all actives have a fitted effect of over 45% in size
MARV entry inh: blocks Marburg virus binding to or entry into cells; actives 1.8% (n = 300,000); Marburg virus pseudotyped entry inhibition, cell reporter; Potency, µM (highest dose often 37.8 µM), hits mostly inhibitors; AID 540276; calls by dose curve; tested in HEK293 cells
Each line names hits and unclear results; the compound was inactive in the other large screens; ! = not confirmed by another sample.

Fc1ccccc1COc1ccc(/C=N/NC(=S)NCc2ccccc2)cc1	Lassa entry inh inconclusive (no result: VACV mCherry inh, VACV Venus inh)
CCOC(=O)c1c(NC(C)=O)sc(/C(C)=N/Nc2ccc(C(=O)O)cc2)c1C	FMDV antiviral inconclusive, MARV entry inh inconclusive
COc1cccc(COC(=O)c2nn(-c3ccccc3)nc2N)c1	Lassa entry inh inconclusive, FMDV antiviral 25.1µM!, MARV entry inh inconclusive
COC(=O)c1ccc(OCCOc2ccccc2)cc1	MARV entry inh inconclusive (no result: VACV mCherry inh)
O=C(c1n[nH]c2c1CCCC2)N1CCOc2ccc(C(O)C3CCCCC3)cc2C1 (stereo not given)	none (no result: Lassa entry inh, MARV entry inh)
O=S1(=O)C=C[C@@H](CO)N1Cc1ccc(Br)cc1	none (no result: Lassa entry inh, MARV entry inh)
N#CC1c2ccccc2C=CN1C(=O)N(c1ccccc1)c1ccccc1 (stereo not given)	VACV mCherry inh inconclusive, Lassa entry inh inconclusive, FMDV antiviral 31.6µM, MARV entry inh inconclusive
COCCNC(=S)N/N=C(\C)c1ccc(Cl)s1	VACV mCherry inh 8.9µM
COC(=O)C/C=C\[C@@H](C)[C@@H](/C=N\OC[C@@H](O)[C@H]1O[C@H]2OC(C)(C)O[C@H]2[C@@H]1O)OC	none (no result: VACV mCherry inh, Lassa entry inh, VACV Venus inh, FMDV antiviral)
C=C1C(=O)O[C@H]2C[C@@H](C)[C@@H]3C=CC(=O)[C@@]3(C)C[C@H]12	VACV mCherry inh inconclusive, VACV Venus inh inconclusive, FMDV antiviral 25µM (no result: Lassa entry inh, MARV entry inh)
CC=CC(C)=CC(C)C(=O)CC(O)CC1CC(=O)NC(=O)C1 (stereo not given)	VACV mCherry inh inconclusive, VACV Venus inh inconclusive (no result: Lassa entry inh, MARV entry inh)
CCc1ccc(C2=NN(c3ccc(S(N)(=O)=O)cc3)C(c3ccc(F)cc3)C2)cc1 (stereo not given)	VACV mCherry inh inconclusive, Lassa entry inh 7.9µM, VACV Venus inh inconclusive, MARV entry inh inconclusive
CCOC(=O)c1cc2c(=Cc3ccc(N(C)C)cc3)c3ccccc3n2[n+]1C	Lassa entry inh 11µM, FMDV antiviral 18µM, MARV entry inh inconclusive
CN(C)c1ccc(C=c2c3cc(O)ccc3n3c2cc(-c2ccccc2)[n+]3C)cc1	Lassa entry inh inconclusive, MARV entry inh inconclusive
CC(C)(C)OC(=O)N1CCC(c2c(C(=O)NCCN3CCC(Cc4ccccc4)CC3)cnn2-c2ccccc2)CC1	VACV mCherry inh inconclusive, Lassa entry inh inconclusive, VACV Venus inh 11.2µM, FMDV antiviral inconclusive (no result: MARV entry inh)
c1ccc(CN(CC2=NCCN2)c2ccccc2)cc1	Lassa entry inh inconclusive, MARV entry inh inconclusive
CCOC(=O)CNc1nc(-c2ccncc2)nc2ccccc12	MARV entry inh 11µM
COC(=O)C1CCCCN1Cc1ccc2c(c1)CN(C(=O)c1ccc(C)s1)CCO2 (stereo not given)	none (no result: Lassa entry inh, MARV entry inh)
O=c1cnc2cncnc2n1Cc1ccccc1Cl	none (no result: VACV mCherry inh, Lassa entry inh, VACV Venus inh, MARV entry inh)
Cc1ccc(S(=O)(=O)CCC(=O)c2cccc([N+](=O)[O-])c2)cc1	Lassa entry inh inconclusive, FMDV antiviral 25µM, MARV entry inh inconclusive
CCCOc1ccc(C(F)(F)F)cc1NS(=O)(=O)c1ccc(Cl)nc1	VACV mCherry inh 11µM, VACV Venus inh inconclusive
CCC(C)NC(=O)c1c(N)n(/N=C/c2cccnc2)c2nc3ccccc3nc12 (stereo not given)	MARV entry inh 25.9µM (no result: VACV mCherry inh, VACV Venus inh)
Cc1nnc(SCC(=O)Nc2sc3c(c2C#N)CCCC3)[nH]c1=O	none (no result: VACV mCherry inh)
COC(=O)c1cnc(N2CCN(c3ccc(F)cc3)CC2)c2ccccc12	FMDV antiviral inconclusive (no result: MARV entry inh)
CCCCCCn1c(SCCCC)nc2c1c(=O)[nH]c(=O)n2C	none (no result: VACV mCherry inh)
Cc1ccc(C)n1-c1nn(S(=O)(=O)c2ccccc2)c2cccc(F)c12	MARV entry inh inconclusive
C/C(CC(=O)Nc1ccccn1)=N\NC(=O)c1ccccc1O	VACV mCherry inh 4µM, Lassa entry inh inconclusive, MARV entry inh inconclusive
N#CC(=Cc1ccc(-c2ccccc2)cc1)C(=O)c1ccccc1	none (no result: Lassa entry inh, MARV entry inh)
CCOC(=O)c1c(/N=C/N(C)C)sc(/C=N/Nc2ccccc2)c1-c1ccccc1Cl	Lassa entry inh inconclusive, MARV entry inh inconclusive
Cc1cc(C(=O)N/N=C/c2ccncc2)c(C)o1	none
COC(=O)CC=C1c2ccccc2C[C@H](OC)[C@@H]1C	none (no result: VACV mCherry inh, Lassa entry inh, VACV Venus inh, FMDV antiviral)
C=C1C(=O)OC2CC(C)C3C=CC(=O)C3(C)C(O)C12 (stereo not given)	VACV mCherry inh inconclusive, Lassa entry inh 1.3µM, VACV Venus inh 6.3µM, FMDV antiviral 8.9µM, MARV entry inh 0.63µM
Fc1ccc(Nc2nc(N3CCOCC3)nc(N3CCOCC3)n2)cc1	Lassa entry inh inconclusive, MARV entry inh 7.1µM
O=[N+]([O-])c1ccc(N2CCN(c3cccc(Cl)c3)CC2)cn1	VACV mCherry inh inconclusive, Lassa entry inh inconclusive, MARV entry inh 8.91µM
CCc1ccc2c(Cl)c(C(=O)N/N=C/c3c[nH]c4ccccc34)sc2c1	Lassa entry inh 10µM, VACV Venus inh inconclusive, MARV entry inh inconclusive (no result: VACV mCherry inh)
